# PubChem BioAssay (EPA / NIEHS)
# Results filed as inconclusive are left out. The source made the active and inactive calls. The calls were made as follows: active = hit-call score of the fitted dose curve at least 0.9, where 1 is the maximum; inconclusive = response in the unintended direction; inactive = score below 0.9.
# Experiment: ACEA_ER_80hr: ACEA Biosciences xCELLigence Real-Time Cell Analysis on Estrogen Receptor Agonism for Proliferation (AID 2282667)
# Details: T47D proliferation, impedance (xCELLigence), 80 h
# Outline: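 T-47D cells monitored by electrical impedance (xCELLigence) with compound present throughout; 80 h timepoint, positive-direction fitting versus DMSO. Eight-point 1:4 dilutions from 100 uM final, duplicate plates.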
SMILES,outcome,AC50
O=S(=O)(c1ccc(Cl)cc1)c1ccc(Cl)cc1,inactive,
Cc1ccc2ccccc2c1C,,13.5 µM (active)
C[C@@H](Oc1ccc(Cl)cc1Cl)C(=O)O,inactive,
ClC1=C(Cl)[C@]2(Cl)[C@H]3[C@H]([C@H]4C=C[C@H]3C4)[C@@]1(Cl)C2(Cl)Cl,inactive,
CC(C)C1CCC(Cc2ccc(Cl)cc2)C1(O)Cn1cncn1 (stereo not drawn),inactive,
O=[N+]([O-])c1ccc(O)c([N+](=O)[O-])c1,,75.8 µM (active)
CCCCP(CCCC)CCCC,inactive,
Nc1ccc(Cl)cc1C(=O)c1ccccc1,inactive,
O=C(O)Cc1ccccc1,inactive,
COc1ccc(C=O)cc1,inactive,
COc1ccc(C(O)(c2cncnc2)C2CC2)cc1 (stereo not drawn),inactive,
Cc1cc(Cl)ccc1O[C@H](C)C(=O)O,inactive,
OCc1ccco1,inactive,
Nc1cccc2ccccc12,inactive,
COP(=S)(OC)Oc1ccc(S(=O)(=O)N(C)C)cc1,inactive,
CNC,inactive,
N#Cc1ccccn1,inactive,

SMILES,outcome,AC50
CC1(C)CCC(Cc2ccc(Cl)cc2)C1(O)Cn1cncn1 (stereo not drawn),inactive,
ClCc1cccnc1,inactive,
ClC1=C(Cl)[C@]2(Cl)[C@@H]3[C@@H](Cl)[C@@H](Cl)C[C@@H]3[C@@]1(Cl)C2(Cl)Cl,inactive,
ClC(Cl)=C(Cl)C(Cl)=C(Cl)Cl,inactive,
CCNc1nc(NC(C)(C)C)nc(SC)n1,inactive,
CCC1(c2ccc(N)cc2)CCC(=O)NC1=O (stereo not drawn),inactive,
Oc1ccc(-c2ccccc2)cc1,,10.5 µM (active)
O=C(CCl)CCl,inactive,
COc1cc2c(cc1OC)[C@@]13CCN4CC5=CCO[C@H]6CC(=O)N2[C@H]1[C@H]6[C@H]5C[C@H]43,inactive,
COc1ccccc1OC,inactive,
C[C@H]1CCCC(=O)CCC/C=C/c2cc(O)cc(O)c2C(=O)O1,,0.00378 µM (active)
P.[In],,0.101 µM (active)
c1cc[c]([Hg][c]2ccccc2)cc1,inactive,
CCC[CH2][Sn]([Cl])([Cl])[Cl],inactive,
O=C1CCCN1,inactive,
CCCCCCCCCl,inactive,
